Values joined by “and” are separate entries in the source; they are usually repeats but may differ in a detail not shown here. Equal entries are not always repeated. About 83,000 compounds went through this panel and 20% of them were active in at least one assay; those are over-represented in the sample as a whole.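 Treatment: one concentration, 48 hours, 96-well format. Scoring: percent growth, with anything below 10 considered active.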 Active and inactive are the calls of the source.

The test relates to MDA-MB-468 breast. As to the kind of experiment: NCI-60 one-dose screen, 48 h (100 = growth as untreated, 0 = no growth, -100 = all killed). The settings on record: 10 µM unless noted.
For the compound `COC1CC(N)C2OC(c3ccccc3)OCC2O1` (centres undefined), the growth was 109% (inactive). `Cc1cccc2c(N)c3ccccc3nc12`: the growth is -60.5% (active).

Take `O=C(c1ccc(Cl)cc1Cl)N1c2ccccc2Sc2ccccc21`: the growth was 51.4% (inactive). Regarding `O=C(CSc1nc2sc3c(c2c(=O)n1Cc1ccccc1)CCCC3)N1CCN(c2ccccc2)CC1`, the growth is 106% (inactive). With `CCCO/N=C/c1ccccn1`, the growth was 115% (inactive) and 120% (inactive).

Take `CC(=O)C1Cc2ccccc2C1=O` (centres undefined): the growth was 105% (inactive).

Consider `COc1ccc(NC(=O)c2ccc(Nc3ncnc4c3cnn4-c3cccc(F)c3)cc2)cc1`, for which the growth is 100% (inactive). As for `CC(C)(C#N)c1cc(C(=O)Nc2cc(Nc3ncccc3-c3ncnc4nc[nH]c34)ccc2F)cc(C(F)(F)F)c1`, the growth is 90.2% (inactive). The result for `CC1=C2[C@@H](CC1)[C@]1(C)O[C@@](C3CC3)(C[C@H]1OC(=O)CO)[C@H]2OC(=O)/C=C/c1ccccc1` reads 83% (inactive). `CCOP(=O)(OCC)c1nc(-c2ccccc2)oc1NCc1cccnc1`: the growth is 114% (inactive).

Regarding `O=C(CCCCCCC(=O)Nc1ccccc1)NO`, the growth is 12.1% (inactive).

On to `CS(=O)(=O)c1ccc(C(=O)N/N=C/c2ccccc2Cl)cc1`, for which the growth is 96.1% (inactive). For the compound `Cc1[nH]c(C(=O)Nc2ccc(S(=O)(=O)N3CCCCC3)cc2OCCOCCOCCOCCOCCOCCOCCOCCOCCOc2cc(S(=O)(=O)N3CCCCC3)ccc2NC(=O)c2[nH]c(C)c3c2CCCCC3=O)c2c1C(=O)CCCC2`, the growth is -11.1% (active). `O=C1C=CC(O)=CC1=P(c1ccccc1)(c1ccccc1)c1ccccc1`: the growth is 92% (inactive).

The values above are taken from PubChem BioAssay (NCI).
